# Data reported in PubChem BioAssay (EPA / NIEHS).
# Results filed as inconclusive are left out. Calls of active or inactive are those of the source. Rule for the calls: active = hit-call score of the fitted dose curve at least 0.9, where 1 is the maximum; inconclusive = response in the unintended direction; inactive = score below 0.9.
# Test: Tanguay_ZF_120hpf_CIRC_legacy: (Legacy) Oregon State University Tanguay Lab 120 Hour Post-fertilization zebrafish Assay for Circulatory Malformation (AID 2283651)
# Description: Tanguay_ZF_120hpf_legacy is a whole embryo, multiplexed endpoint assay using zebrafish larvae exposed for 120 hours post fertilization on a 96-well plate.Tanguay_ZF_120hpf_CIRC_legacy is one of one assay component(s) measured or calculated from the Tanguay_ZF_120hpf_legacy assay. It is designed to make measurements of zebrafish development as detected with brightfield microscopy of developing zebrafish embryos.Data from the assay component Tanguay_ZF_120hpf_CIRC_legacy was analyzed into 1 assay endpoints. This assay endpoint, Tanguay_ZF_120hpf_CIRC_legacy, was analyzed in the positive analysis fitting direction relative to DMSO as the negative control and baseline of activity. Using a type of morphology reporter, gain-of-signal activity can be used to understand changes in developmentals as they relate to the whole embryo. To generalize the intended target to other relatable targets, this assay endpoint is annotated to the zebrafish development intended target family, where the subfamily is angiogenesis.
# Zebrafish husbandry: Tropical 5D wild-type adult zebrafish were housed in at an approximate density of 1000 per 100 gallon tank at the Sinnhuber Aquatic Research Laboratory, Oregon State University, Corvallis, OR. Each tank was kept at standard laboratory conditions of 28C on a 14-h light/10-h dark photoperiod in fish water consisting of reverse osmosis water supplemented with a commercially available salt (Instant Ocean). Spawning funnels were placed into the tanks the night prior, and embryos were collected and staged. To increase bioavailability, the chorion was enzymatically removed using pronase (63.6mg/ml, >/= 3.5U/mg, Sigma-Aldrich: P5147) at 4 hours post fertilization (hpf) using a custom automated dechorionator.Chemical exposures: Six hpf dechorionated embryos were placed 1 embryo per well in a 96-well plate prefilled with 90 ul of EM using automated embryo placement systems (AEPS). Ten microliters of each row of dilution plate 2 was added to 2 exposure plates. The final DMSO concentration used was 0.64% (vol/vol). Thirty-two embryos were also exposed to 5uM trimethyltin chloride (positive control). Plates were sealed to prevent evaporation and foil covered to reduce light exposure and kept in a 28C incubator. Embryos were statically exposed until 120 hpf. At 24 hpf, embryos were assessed for photomotor response using a custom photomotor response analysis tool (PRAT) and for developmental toxicity endpoints (MO24: mortality at 24 hpf, DP: developmental progression, SM: spontaneous movement, and NC: notochord distortion). At 120 hpf, locomotor activity was measured using Viewpoint Zebralab and assessed for 18 endpoints. Zebrafish acquisition and analysis program (ZAAP), a custom program designed to inventory, acquire, and manage zebrafish data, was used to collect developmental endpoints as either present or absent (i.e., binary responses were recorded). If mortality occurred for an embryo (at either 24 or 120 hpf), the non-mortality endpoints were not measured.
row,Compound,outcome
1,OC12N=C(c3ccccc3)SC1Cc1cc(Cl)ccc12 (stereo not given),inactive
2,CCCCCCCCCCCCO,inactive
3,c1ccc2n[nH]nc2c1,inactive
4,CCCCCCCCCCCC[N+](C)(C)C,inactive
5,OCCO,inactive
6,CN(C)C(=O)C1(N2CCCCC2)CCN(CC[C@@]2(c3ccc(Cl)c(Cl)c3)CN(C(=O)c3ccccc3)CCO2)CC1,inactive
7,O=C=NCCCCCCN=C=O,inactive
8,CCCCCc1ccc(N)cc1,inactive
9,O=C(O)Cc1cc(I)c(Oc2ccc(O)c(I)c2)c(I)c1,inactive
10,O=C(O)Cn1c(=O)n(Cc2ccc(Br)cc2F)c(=O)c2ccc(Cl)cc21,inactive
11,O=c1[nH]sc2ccccc12,inactive
12,Cc1c2ccccc2c(C)c2c1ccc1ccccc12,inactive
13,CCCCCCCCCCCO,inactive
14,C[C@]12CC[C@@H]3c4ccc(O)cc4CC[C@H]3[C@@H]1CC[C@H]2O,inactive
15,CCCOC(=O)c1cc(O)c(O)c(O)c1,inactive
16,Cc1cn([C@H]2C[C@H](N=[N+]=[N-])[C@@H](CO)O2)c(=O)[nH]c1=O,inactive
17,c1ccc2ccccc2c1,inactive
18,O=C(O)c1ccccc1C(=O)OCc1ccccc1,inactive
19,Cc1ccc2oc(CN(Cc3ccccc3)C(=O)Nc3c(F)cc(F)cc3F)c(-c3ccc(Cl)cc3)c2c1,inactive
20,O=C1CCC(C2CCCCC2)CC1,inactive

row,Compound,outcome
1,Cc1cccc2ccccc12,inactive
2,O=C(OCCCCCCOC(=O)c1ccccc1)c1ccccc1,inactive
3,Cc1cc(F)ccc1-c1cc(N2CC[C@@H](O)[C@H]2CO)ncc1N(C)C(=O)C(C)(C)c1cc(C(F)(F)F)cc(C(F)(F)F)c1,inactive
4,CN(C)c1ccc(C(=C2C=CC(=[N+](C)C)C=C2)c2ccc(N(C)C)cc2)cc1,inactive
5,Cc1ccc(C(C)C)cc1,inactive
6,O=c1ccc2ccccc2o1,inactive
7,CCO[Si](CCCNC(N)=O)(OCC)OCC,inactive
8,O=C1c2ccccc2C(=O)N1CCc1noc(-c2ccc(CN3CCCCCC3)s2)n1,inactive
9,CCN(CC)C(=O)c1cc(S(=O)(=O)Cc2ccccc2)c(N2CCC(c3ccccc3)CC2)cc1N(CC)CCN(C)C,inactive
10,CCOC(=O)O[C@H](C)OC(=O)c1ccc2c(c1)cc(C(=O)NC1CCN(C(C)C)CC1)n2Cc1cc(-c2ccc(Cl)s2)on1,inactive
11,O=C(Nc1ccc(Cl)cc1)Nc1ccc(Cl)c(Cl)c1,inactive
12,CCCCCCCCN(C)CCCCCCCC,inactive
13,COc1ccc2cc(S(=O)(=O)N[C@H](CC(=O)N[C@H](Cc3ccc(CN4[C@H](C)CCC[C@@H]4C)cc3)C(=O)N(C)C(C)C)c3ccc4c(c3)OCO4)ccc2c1,inactive
14,O=C(O)c1ccccc1-n1cc(C(=O)O)c(=O)c2cc(Nc3c(F)cc(F)cc3Cl)c(Cl)cc21,inactive
15,Cc1oc2c(NC(=O)c3c(Cl)cccc3Cl)cccc2c1C(C)(C)O,inactive
16,CC(=O)N1CCN(c2ccc(OC[C@H]3CO[C@](Cn4ccnc4)(c4ccc(Cl)cc4Cl)O3)cc2)CC1,inactive
17,O=c1c(-c2ccc(O)cc2)coc2cc(O)cc(O)c12,inactive
18,Oc1ccc2ccccc2c1,inactive
19,CC/C(=C(/CC)c1ccc(O)cc1)c1ccc(O)cc1,inactive
20,CN1C(=O)N(c2ccccc2Br)Cc2cnc(Nc3ccc4c(c3)OCC(CO)O4)nc21 (stereo not given),inactive
